Here are results for eight compounds from PubChem BioAssay (Tox21).

Unmarked numbers belong to inactive results. Records with an inconclusive call do not appear. Calls of active or inactive are those of the source. Unless noted, calls follow the shape of the dose curve; as a rule, active = well fitted curve in the direction sought with a large enough effect in the repeat runs; inconclusive = weak or mixed curves; inactive = no such curve, though single readings can be large; an effect the other way counts as inactive or inconclusive.

Assay [1] can be described thus: A CellTox Green Cytotoxicity Assay to monitor cytotoxicity in HepG2 cells - 0 hour (AID 1224882). Also: nearly all actives have a fitted effect of over 35% in size. The method in brief: (§1)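 Nonlytic assay: viable cells exclude the dye, so fluorescence scales with cell death. HepG2 at 600 cells/well, compounds added after 5 h, signal read across 40 h.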
Assay [2] in a line: A CellTox Green Cytotoxicity Assay to monitor cytotoxicity in HepG2 cells - 32 hour (AID 1224883). Also: nearly all actives have a fitted effect of over 50% in size. The method in brief: as §1
A short description of assay [3]: A CellTox Green Cytotoxicity Assay to monitor cytotoxicity in HEK293 cells - 8 hour (AID 1224884). Also: nearly all actives have a fitted effect of over 35% in size. The method, boiled down:
(§2)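 Seeding of HEK293 cells together with cytotoxicity dye preceded a 5 h incubation at 37 C/5% CO2. Test compounds in DMSO were then added and fluorescence monitored across 40 h.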

Assay [4] is described as follows: qHTS RealTime-Glo MT Cell Viability Assay in HepG2 cells - 16 hour (AID 1224885). Also: nearly all actives have a fitted effect of over 50% in size. The method in brief:
(§3)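 HepG2 cells (600/well) were dispensed with RealTime-Glo reagents, incubated 5 h at 37 °C, then treated with compounds in DMSO for up to 40 h. Nonlytic NanoLuc luminescence reflecting viable cells was read at each stated time point.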
(In general: In qHTS, concentration-response curves come from the screen itself.)

The nature of assay [5]: qHTS RealTime-Glo MT Cell Viability Assay in HepG2 cells - 0 hour (AID 1224889). Also: nearly all actives have a fitted effect of over 50% in size. The method, boiled down: as §3
Assay [6] in a line: A CellTox Green Cytotoxicity Assay to monitor cytotoxicity in HepG2 cells - 8 hour (AID 1224890). Also: nearly all actives have a fitted effect of over 45% in size. The method, boiled down:
as §1

Assay [7] is described as follows: qHTS assay to identify small molecule antagonists of the estrogen receptor alpha (ER-alpha) signaling pathway using the BG1 cell line in the presence of 0.1 nM 17-beta-estradiol - cell viability counter screen (AID 1259241). Also: nearly all actives have a fitted effect of over 40% in size. Also: potency is read from the fitted curve at half-maximal effect. The method, boiled down:
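Estradiol-stimulated (0.1 nM) VM7Luc4E2 cells exposed to compounds 22 hr; viability measured by fluorescence of cleaved CellTiter-Fluor substrate after 30 min.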

Assay [8] is described as follows: qHTS assay to identify small molecule antagonists of the androgen receptor (AR) signaling pathway using the MDA cell line in the presence of 0.5 nM R1881 - cell viability counter screen (AID 1259242). Also: nearly all actives have a fitted effect of over 45% in size. The method in brief: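 R1881 at 0.5 nM final stimulated MDA-kb2 cells during 16 hr compound treatment at 37C. Cytotoxicity read: CellTiter-Fluor fluorescence after 30 min.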

In assay [9] the target is Androgen receptor (Homo sapiens) (UniProt P10275). The experiment in a line: qHTS assay to identify small molecule antagonists of the androgen receptor (AR) signaling pathway using the MDA cell line in the presence of 0.5 nM R1881 (AID 1259243). Also: nearly all actives have a fitted effect of over 50% in size. The method, boiled down:
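We exposed MDA-kb2 cells to compounds under 0.5 nM R1881 stimulation for 16 hr at 37C and quantified MMTV-driven luciferase by luminescence.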

Assay [10] has as its target Estrogen receptor (Homo sapiens) (UniProt P03372). The experiment in a line: qHTS assay to identify small molecule antagonists of the estrogen receptor alpha (ER-alpha) signaling pathway using the BG1 cell line in the presence of 0.1 nM 17-beta-estradiol (AID 1259244). Also: nearly all actives have a fitted effect of over 50% in size. The method, boiled down:
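VM7Luc4E2; 4xERE-luciferase; 0.1 nM E2 final; 22 h co-incubation, 37C; ONE-Glo luminescence after 30 min at room temperature.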

A short description of assay [11]: qHTS assay to identify small molecule HDAC inhibitors - cell viability counter screen (AID 1259365). The method, boiled down:
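After overnight seeding at 1,500 cells per well, wild-type HCT-116 cultures took up compounds in DMSO for 2hr at 37 C. Viable cell content came from luminescence with CellTiter-Glo.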

The nature of assay [12]: qHTS assay to identify small molecule agonists of the sonic hedgehog signaling (Shh) pathway - cell viability counter screen (AID 1259366). Also: nearly all actives have a fitted effect of over 50% in size. Also: potency is read from the fitted curve at half-maximal effect. The method in brief: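 Same-well cytotoxicity read. Gli1-Luc reporter 3T3 cells; compounds 24hr, 37C/5% CO2; CellTiter-Fluor fluorescence.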
Assay [13] in a line: qHTS assay to identify small molecule antagonists of the sonic hedgehog signaling (Shh) pathway - cell viability counter screen (AID 1259367). Also: nearly all actives have a fitted effect of over 55% in size. Also: potency is read from the fitted curve at half-maximal effect. The method in brief: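 NIH/3T3-derived Gli1-Luc reporter cells (2,000 per well) rested 4 hr at 37 C, then received DMSO compounds plus conditioned medium. After 23 hr of treatment, CellTiter-Fluor was added for 1 hr at 37C and fluorescence read.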

Assay [14] in a line: A CellTox Green Cytotoxicity Assay to monitor cytotoxicity in HEK293 cells - 32 hour (AID 1224881). Also: nearly all actives have a fitted effect of over 40% in size. The method, boiled down: as §2
The nature of assay [15]: qHTS RealTime-Glo MT Cell Viability Assay in HEK293 cells - 24 hour (AID 1224886). The method in brief:
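HEK293 cells seeded with NanoLuc/prosubstrate reagent, rested 5 h at 37 C, then dosed and kept at 37 C up to 40 h. Nonlytic real-time luminescence from viable cells read at 0, 8, 16, 24, 32 and 40 h.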

Assay [16] is described as follows: qHTS RealTime-Glo MT Cell Viability Assay in HEK293 cells - 8 hour (AID 1224887). The method, boiled down: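 Tox21 screen in HEK293 using RealTime-Glo MT chemistry, with cells and reagent co-dispensed. Luminescence proportional to viable cell number was captured at intervals during 40 h compound exposure at 37 C.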
The nature of assay [17]: A CellTox Green Cytotoxicity Assay to monitor cytotoxicity in HEK293 cells - 16 hour (AID 1224888). Also: nearly all actives have a fitted effect of over 35% in size. The method, boiled down: as §2
Assay [18] in a line: qHTS assay to identify small molecule HDAC inhibitors (AID 1259364).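 Also: wild-type HCT-116 cells with endogenous class I/II HDAC activity; top concentration of the series differs between compounds; nearly all actives have a fitted effect of over 45% in size.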 The method in brief:
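Relative class I and II HDAC activity is taken from the luminogenic signal in HCT-116 cells, with compound exposure 2 hr and reagent development 30 min at room temperature.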

A short description of assay [19]: qHTS assay to identify small molecule phospholipidosis (PLD) inducers (AID 1259344; active = well fitted curve in the direction sought with a large enough effect; an effect the other way counts as inactive or inconclusive). The method in brief:
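HepG2 cells on collagen I, attached 4 h at 37 C, were co-treated with compound and LipidTOX Red dye for 24 h at 37 C, then fixed with paraformaldehyde plus Hoechst 33342 and imaged by high-content microscopy for phospholipid accumulation.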
% is scaled to controls: 0 for no effect and ±100 for the full control effect.

Chain of Estrogen receptor (Homo sapiens) (P03372 whole entry, looked up): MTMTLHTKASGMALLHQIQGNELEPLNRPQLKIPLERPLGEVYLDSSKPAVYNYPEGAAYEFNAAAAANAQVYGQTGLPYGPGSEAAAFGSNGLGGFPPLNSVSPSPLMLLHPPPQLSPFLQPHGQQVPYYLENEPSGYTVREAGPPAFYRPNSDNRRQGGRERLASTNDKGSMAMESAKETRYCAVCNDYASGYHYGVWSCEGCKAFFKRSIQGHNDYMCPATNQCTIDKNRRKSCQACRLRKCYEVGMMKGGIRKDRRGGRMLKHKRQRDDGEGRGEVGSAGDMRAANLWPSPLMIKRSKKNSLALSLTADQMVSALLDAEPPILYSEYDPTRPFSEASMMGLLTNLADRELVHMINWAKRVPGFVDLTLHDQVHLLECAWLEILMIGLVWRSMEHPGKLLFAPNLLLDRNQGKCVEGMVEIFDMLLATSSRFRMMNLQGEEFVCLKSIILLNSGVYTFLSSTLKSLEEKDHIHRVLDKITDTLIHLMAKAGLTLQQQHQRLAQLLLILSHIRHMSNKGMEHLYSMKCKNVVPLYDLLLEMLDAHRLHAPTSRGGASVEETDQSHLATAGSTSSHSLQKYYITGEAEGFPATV
Chain of Androgen receptor (Homo sapiens) (P10275 whole entry, looked up): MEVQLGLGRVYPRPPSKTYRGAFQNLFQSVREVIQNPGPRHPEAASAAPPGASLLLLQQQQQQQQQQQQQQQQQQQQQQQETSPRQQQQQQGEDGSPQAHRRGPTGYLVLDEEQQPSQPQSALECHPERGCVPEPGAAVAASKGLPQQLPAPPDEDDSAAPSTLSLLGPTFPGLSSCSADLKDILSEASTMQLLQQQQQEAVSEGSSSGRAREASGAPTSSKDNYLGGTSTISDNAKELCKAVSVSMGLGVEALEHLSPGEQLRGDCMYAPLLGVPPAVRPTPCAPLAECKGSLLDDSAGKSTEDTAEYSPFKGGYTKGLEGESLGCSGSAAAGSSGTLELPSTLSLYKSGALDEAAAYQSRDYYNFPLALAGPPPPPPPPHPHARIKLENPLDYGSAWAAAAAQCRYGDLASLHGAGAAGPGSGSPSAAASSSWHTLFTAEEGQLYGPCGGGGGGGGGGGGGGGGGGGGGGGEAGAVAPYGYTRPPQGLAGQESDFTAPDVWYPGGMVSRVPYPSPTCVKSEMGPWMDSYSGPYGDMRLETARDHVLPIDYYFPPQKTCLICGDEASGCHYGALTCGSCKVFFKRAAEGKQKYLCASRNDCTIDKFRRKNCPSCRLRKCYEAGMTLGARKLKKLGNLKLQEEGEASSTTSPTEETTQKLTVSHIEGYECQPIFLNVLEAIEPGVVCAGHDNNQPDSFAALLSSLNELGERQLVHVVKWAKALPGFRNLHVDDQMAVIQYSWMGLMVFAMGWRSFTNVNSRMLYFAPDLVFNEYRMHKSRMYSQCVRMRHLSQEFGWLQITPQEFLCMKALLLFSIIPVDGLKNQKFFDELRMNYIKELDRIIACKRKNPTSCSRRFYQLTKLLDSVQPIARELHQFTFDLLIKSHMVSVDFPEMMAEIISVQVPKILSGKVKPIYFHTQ

Regarding `CCC(Cl)CC(Cl)C(Cl)C(Cl)C(Cl)C(C)Cl` (stereo not drawn), the cytotoxicity in [1] is 0.838% [at 15.8 µM]. The figures for the cytotoxicity increase in assay [2], in assay [3] and in [6] were 1.37% [at 15.8 µM], 24.2% [at 15.8 µM] and 7.16% [at 15.8 µM], respectively. Also, the activity change, negative = cytotoxic in assay [4] was -2.19% [at 15.8 µM]. Further, the figures for the activity change, negative = cytotoxicity in assay [5], in assay [7] and in assay [11] were 1.09% [at 15.8 µM], 0.764% [at 19 µM] and -3.08% [at 19 µM], respectively. For the same compound, the viability change, negative = cytotoxic is 0.388% [at 19 µM] in [8], -0.751% [at 19 µM] in assay [12] and 0.145% [at 19 µM] in assay [13]. Also, in assay [9], the activity, negative = inhibition was 72.1% [at 19 µM]. The activity change, negative = inhibition in [10] is 63.4% [at 19 µM].

Turning to `O=S(=O)(O)CO`, the Potency entry in assay [14], in [1], in assay [2], in assay [3], in assay [4] and in assay [15] was “inactive” in each case. Further, the Potency entry in assay [16], in assay [17], in [5], in assay [6], in assay [7] and in assay [8] was “inactive” throughout. The Potency result in assay [18], in assay [11], in assay [12] and in [13] was “inactive” throughout.

As to `CC[C@H]1OC(=O)[C@H](C)[C@@H](O[C@H]2C[C@@](C)(OC)[C@@H](O)[C@H](C)O2)[C@H](C)[C@@H](O[C@@H]2O[C@H](C)C[C@H](N(C)C)[C@H]2O)[C@](C)(O)C[C@@H](C)/C(=N\OCOCCOC)[C@H](C)[C@@H](O)[C@]1(C)O`, the Potency entry in [14], in [1], in [2], in assay [3], in assay [15] and in assay [16] was “inactive” throughout. The Potency result in assay [17], in [5], in [6], in assay [8], in assay [10] and in assay [19] was “inactive” throughout. For the same compound, the Potency result in assay [18] and in assay [11] was “inactive” in each case. Besides, the Potency in assay [7] is 10.2 µM (active); in assay [12], 5.09 µM (active); in [13], 8.07 µM (active).

Turning to `O=C(O)c1ccc(O)cc1O`, the Potency entry in [14], in assay [1], in assay [2], in assay [3], in assay [15] and in assay [16] was “inactive” each time. For the same compound, the Potency result in assay [17], in assay [5], in assay [6], in [7], in [8] and in assay [18] was “inactive” each time. The Potency entry in assay [12] and in [13] was “inactive” each time.

As to `CCCCOC(=O)CCCCC(=O)OCCCC`, the Potency entry in [14], in assay [1], in [2], in assay [3], in assay [4] and in assay [15] was “inactive” in each case. For the same compound, the Potency result in assay [16], in assay [17], in assay [5], in assay [6], in assay [7] and in assay [8] was “inactive” throughout. Further, the Potency entry in assay [18], in [11], in assay [12] and in assay [13] was “inactive” in each case.

Turning to `COC(CC(C)CCCC(C)(C)O)OC` (stereo not drawn), the Potency entry in assay [14], in [1], in assay [2], in assay [3], in [4] and in assay [15] was “inactive” throughout. Besides, the Potency entry in assay [16], in [17], in assay [5], in [6], in assay [7] and in assay [8] was “inactive” throughout. Also, the Potency result in [18], in assay [11], in assay [12] and in assay [13] was “inactive” throughout.

Regarding `CC/C=C\C/C=C\C/C=C\CCCCCCCC(=O)OCC`, the Potency entry in assay [14], in assay [1], in assay [2], in assay [3], in [4] and in assay [15] was “inactive” in each case. Further, the Potency entry in [16], in [17], in assay [5], in assay [6], in assay [7] and in assay [8] was “inactive” each time. For the same compound, the Potency entry in [18], in assay [11] and in [12] was “inactive” throughout.

Regarding `CCSC(=O)N(CC)CC`, the Potency entry in assay [14], in assay [1], in assay [2], in [4], in assay [15] and in assay [16] was “inactive” throughout. The Potency result in assay [17], in assay [5], in [6], in assay [7], in assay [8] and in assay [10] was “inactive” throughout. For the same compound, the Potency entry in assay [18], in [11], in assay [12] and in [13] was “inactive” each time.
